Inconclusive results are not listed. Activity calls are given as the source filed them. The call rests on the fitted dose curve; in most records, active means well fitted inhibition curve with a large enough effect in the repeat runs; inconclusive means weak or mixed curves; inactive means no such curve, though single readings can be large or run the other way.
On the % scale 0 is the no-effect control and ±100 the full control effect; potency means the concentration at half of the fitted maximal effect.

This test deals with Cytochrome P450 1A2 (Homo sapiens) (UniProt P05177). Briefly: Cytochrome P450 Family 1 Subfamily A Member 2 (CYP1A2) small molecule antagonists: luciferase reporter qHTS assay (AID 1671199). Further: nearly all actives have a fitted effect of over 50% in size. The following applies: P450-Glo CYP1A2 enzyme, luciferin luminescence, 1 h; series mostly up to 115 µM; activity change, negative = inhibition: at the top concentration. From the text: National Center for Advancing Translational Sciences [NCATS]
Cytochrome P450 1A2 (Homo sapiens), sequence (P05177 whole entry, looked up): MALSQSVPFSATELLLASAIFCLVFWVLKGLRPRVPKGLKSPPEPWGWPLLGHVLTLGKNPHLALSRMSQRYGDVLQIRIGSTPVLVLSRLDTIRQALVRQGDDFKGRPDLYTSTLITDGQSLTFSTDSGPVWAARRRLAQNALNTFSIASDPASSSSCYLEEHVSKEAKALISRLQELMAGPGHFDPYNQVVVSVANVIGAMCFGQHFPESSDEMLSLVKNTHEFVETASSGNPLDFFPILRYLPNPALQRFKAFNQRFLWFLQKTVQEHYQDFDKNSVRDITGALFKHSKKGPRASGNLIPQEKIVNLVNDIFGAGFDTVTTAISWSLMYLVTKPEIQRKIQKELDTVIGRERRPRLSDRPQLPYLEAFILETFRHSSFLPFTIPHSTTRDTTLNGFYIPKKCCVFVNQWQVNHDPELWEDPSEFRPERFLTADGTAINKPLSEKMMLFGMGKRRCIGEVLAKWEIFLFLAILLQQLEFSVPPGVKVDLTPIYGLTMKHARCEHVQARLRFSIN
U.S. Environmental Protection Agency [EPA]
National Institutes of Environmental Health Sciences [NIEHS]
National Toxicology Program [NTP]
U.S. Food and Drug Administration [FDA]
Cytochrome P450 (CYP) enzymes are membrane-bound hemeproteins that play a key role in metabolism of drugs and xenobiotics. Evaluation of the effect of chemicals on CYP isozymes is useful to minimize the adverse drug reactions and toxicities in drug development process. Tox21 chemicals were tested for their effect on CYP enzyme activities by using P450-Glo (TM) screening systems (Promega Corporation, Madison, WI). These systems provide a luminescent method containing proluciferin substrates and are converted to luciferin products by CYP isozymes. The luciferin products formed are detected with a luciferin detection reagent, and the amount of light produced is proportional to CYP activity. P450-Glo (TM) CYP1A2 screening system (Catalog. No. V9770) was used to detect the compounds that interfere in CYP1A2 activity. The positive control compound used for CYP1A2 assay is furafylline (Sigma-Aldrich, St. Louis, MO).
Tox21 Assay Protocol Summary:
Two ul of enzyme-substrate mix was dispensed into medium binding white/solid 1536-well plates (Greiner Bio-One North America Inc., Monroe, NC) using a BioRaptr Flying Reagent Dispenser (FRD, Beckman Coulter, Brea, CA). Compounds dissolved in DMSO and positive control (furafyllline) were transferred to the assay plates at 23 nl using a Pintool station (Wako, San Diego, CA). The assay plates were incubated at room temperature for 10 min. Then 2 ul of NADPH regeneration solution was added to each well of the assay plates using an FRD and incubated at room temperature for 1 h. The reaction was stopped by adding 4 ul of detection reagent using an FRD and after 20 min incubation at room temperature the luminescence signal was measured using a ViewLux plate reader (Perkin Elmer, Shelton, CT). Data were expressed as relative luminescence units.
(In general: Reporter assays use an easily measured gene product as a stand-in for the process of interest.)
For `CCCCCCCCCCCCCCCCC(C(=O)O)C(O)(CC(=O)O)C(=O)O` (stereo not given), the “activity change, negative = inhibition” value is 15.7% [at 53 µM] (inactive).

For the compound `COc1c(Br)cc(Br)c(C)c1Br`, the Potency was 3.56 µM (active).

`CCc1cccc(CC)c1`: the “activity change, negative = inhibition” value was -15.4% (inactive).

With `COc1ccc(OC)c(N=Nc2c(O)ccc3ccccc23)c1`, the Potency was 0.894 µM (active).

Consider `CC1(C)[C@H](C(=O)OCc2cccc(Oc3ccccc3)c2)[C@@H]1C=C(Cl)Cl`, for which the “activity change, negative = inhibition” value is -11.2% (inactive).

With `Nc1ccc(Cl)c([N+](=O)[O-])c1`, the Potency was 31.7 µM (active).

With `CCCC(C)C=O` (stereo not given), the “activity change, negative = inhibition” value is -10.1% (inactive).

Take `CC(C)(C)c1cc(CCC(=O)OCCSCCOC(=O)CCc2cc(C(C)(C)C)c(O)c(C(C)(C)C)c2)cc(C(C)(C)C)c1O`: the “activity change, negative = inhibition” value was -12.8% [at 53 µM] (inactive).

`O=C1OC2(c3ccccc31)c1ccc(O)c(Br)c1Oc1c2ccc(O)c1Br`: the “activity change, negative = inhibition” value is -24% (inactive).

As for `CC/C=C(\C)C=O`, the Potency is 39.9 µM (active).

For `Clc1ccc2c(Cl)ccnc2c1`, the Potency is 5.64 µM (active).

Take `COc1cc(/C=C/C(=O)CC(=O)/C=C/c2ccc(O)c(OC)c2)ccc1O`: the Potency was 31.9 µM (active).

For `NC(=O)c1ccccc1Cl`, the “activity change, negative = inhibition” value was -28.6% (inactive).

On to `c1ccc(-c2ccccc2-c2ccccc2)cc1`, for which the Potency is 3.17 µM (active).

In the case of `C=C[Si](C)(C)Cl`, the activity change, negative = inhibition was -9.04% [at 10.5 µM] (inactive).

As to `Nc1c(Br)cc([N+](=O)[O-])cc1Br`, the Potency is 1.78 µM (active).

For the compound `Oc1ccc(C2(c3ccc(O)c(C4CCCCC4)c3)CCCCC2)cc1C1CCCCC1`, the “activity change, negative = inhibition” value is -20.4% (inactive).

Regarding `CCCCCCCCCC[N+](C)(CCCCCCCCCC)CCC[Si](OC)(OC)OC`, the Potency was 20 µM (active).

`C=CC(=O)OCCOC1C2CCC1C1CC=CC12` (stereo not given): the activity change, negative = inhibition was -16.8% [at 23.6 µM] (inactive).

Turning to `Cc1cc(C)c(O)c(C(C)(C)C)c1`, the Potency is 31.7 µM (active).

Regarding `C/C(=C\c1ccc(C(=O)O)cc1)c1ccc2c(c1)C(C)(C)CCC2(C)C`, the “activity change, negative = inhibition” value is -11.9% [at 53 µM] (inactive).

On to `CCN(CC)c1ccc(C=O)cc1`, for which the Potency is 5.64 µM (active).

On to `CCCCCCCCCCCCCCCCCCNC(=O)OC1CCN(C(=O)OC[C@H](COC(=O)N(Cc2cccc[n+]2CC)C(=O)c2ccccc2OC)OC)CC1`, for which the “activity change, negative = inhibition” value is -16.8% [at 53 µM] (inactive).

As to `CC(C)c1ccc2sc3ccccc3c(=O)c2c1`, the Potency was 7.1 µM (active).

On to `CC1=C(/C=C/C(C)=C/C=C/C(C)=C\C(=O)O)C(C)(C)CCC1`, for which the Potency is 40 µM (active).

With `CCCCCCCCCCCCS(=O)(=O)Cl`, the activity change, negative = inhibition was 5.89% [at 23.6 µM] (inactive).

In the case of `Nc1ccc2c(S(=O)(=O)O)cccc2c1S(=O)(=O)O`, the “activity change, negative = inhibition” value was -7.99% [at 53 µM] (inactive).

On to `CCCCNc1ccc(NCCCC)c2c1C(=O)c1ccccc1C2=O`, for which the Potency was 3.79 µM (active).

Regarding `CN(C/C=C/c1ccccc1)Cc1cccc2ccccc12`, the Potency is 12.9 µM (active).

`Cc1cc(Br)ccc1NC(=O)CCl`: the Potency was 11.2 µM (active).

For the compound `COc1cc(OC)nc(NC(=O)NS(=O)(=O)Nc2ccccc2C(=O)N(C)C)n1`, the Potency was 63.3 µM (active).

As for `C=C1CC[C@H]2O[C@]2(C)CC[C@@H]2[C@@H]1CC2(C)C`, the “activity change, negative = inhibition” value was 0.185% (inactive).

For the compound `O=C(c1ccccc1)c1ccc(Cl)cc1`, the Potency was 5.03 µM (active).

As to `C/C=C/C(=O)OCC(C)C`, the “activity change, negative = inhibition” value was -22.5% (inactive).

Turning to `CCCCCCCCCCCCN1CCCC1=O`, the Potency is 28.3 µM (active).

Take `CCc1cccc(C)c1N(C(=O)CS(=O)(=O)O)C(C)COC` (stereo not given): the “activity change, negative = inhibition” value is -2.13% (inactive).

For the compound `N#CCCOCCC#N`, the “activity change, negative = inhibition” value was -1.53% (inactive).

Regarding `c1ccc2cc3c4ccccc4c4ccccc4c3cc2c1`, the Potency was 0.225 µM (active).

Consider `CCCCC/C=C\C=C\C(=O)OCC`, for which the Potency was 37.1 µM (active).

Regarding `O=C(O)CN(CCCN(CC(=O)O)CC(=O)O)CC(=O)O`, the activity change, negative = inhibition was -0.26% [at 23.6 µM] (inactive).

Source of the values: PubChem BioAssay (Tox21).
